In PubChem BioAssay (NCI):
Compounds without any hit were thinned out: in the full panel of roughly 83,000, 20% have a hit.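 Plates (96-well) were seeded with cells, treated with compound at one concentration, and incubated for 48 hours before percent growth was determined.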 Calls of active or inactive are those of the source.

The molecules below were run on SN12C renal (assay: NCI-60 one-dose screen, 48 h (100 = growth as untreated, 0 = no growth, -100 = all killed)). Conditions: 10 µM unless noted.
Description: Growth inhibition of the SN12C human tumor cell line is measured as a screen for anti-cancer activity. Cells are grown in 96 well plates and exposed to the test compound for 48 hours. Compounds are tested at a single concentration, which is 10^-5 M for most compounds. The reported endpoint is percent growth (GI% or GIPRCNT), where numbers from 0 - 100% represent growth inhibition, and numbers from -100% - 0 represent cell death. For example, a value of 40 represents 60% growth inhibition. A value of 0 means no net growth occurred over the course of the experiment. A value of -40 indicates 40% of cells at the beginning of the experiment died by the end of the experiment. A value of -100 means all cells are dead at the end of the experiment.
NCI-60 Human Tumor Cell Lines Screen was performed using the standard one-dose NCI protocol, which is described in more detail at https://dtp.cancer.gov/discovery_development/nci-60/default.htm.
Compounds with GIPRCNT values below 10 were considered active. Activity score was based on GIPRCNT using the following formula: […]
Score is 0 for GIPRCNT values of 100 or above, 50 for GIPRCNT values of 0, and 100 for GIPRCNT values of -100.

| SMILES | growth |
| --- | --- |
| Cn1c(=O)c2c(nc(NC3=NS(=O)(=O)c4ccccc43)n2Cc2ccccc2)n(C)c1=O | 93% (inactive) |
| O=C1/C(=C/c2ccccc2[N+](=O)[O-])COc2ccc(O)cc21 | -17.2% (active) |
| N#Cc1c(NC(=O)c2cccs2)[n+]([O-])c2ccc(Cl)cc2[n+]1[O-] | 99.8% (inactive) |
| COc1ccc(C2=Nc3c(N)ncnc3NC(c3cccc(Nc4ccnc5cc(C(F)(F)F)ccc45)c3)C2)cc1 (stereo not given) | 63.9% (inactive) |
| CN1CCN(CCOc2ccc(-c3cnc4c(-c5ccc(C(F)(F)F)cc5)cnn4c3)cc2)CC1 | 53.7% (inactive) |
| CCNC(=O)Oc1ccc(/C(=C(/C)Cc2ccc(OC)cc2)c2ccc(OCCN3CCCC3)cc2)cc1 | 75.6% (inactive) |
| COc1cc(C(=O)/C=C/c2ccc(N3CCN(C)CC3)cc2)cc(OC)c1OC | 98.5% (inactive) |
| CSCCC(NC(=O)c1ccccc1)C(=O)N/N=C1\S/C(=C/c2ccc(Cl)cc2)C(=O)N1C (stereo not given) | 97.3% (inactive) |
| CCc1cccc(Sc2cc(C(=O)N3Cc4ccc(OCCN(C)C)cc4C3)ccc2O)c1 | 63.9% (inactive) |
| CCN1C(=O)N(CC)C2C1NN=c1s/c(=C\c3ccccc3Br)c(=O)n12 (stereo not given) | 24.8% (inactive) |
| CCOC(=O)c1c2c(n3c1NCC3)-c1ccccc1C2=O | 98.3% (inactive) |
| CCCn1c(=S)sc2c1nc(C)n1c(Nc3ccccc3)nnc21 | 55.6% (inactive) |
| CCCCCCOC(=O)CC1=C(C)/C(=C/c2[nH]c(-c3ccc[nH]3)cc2OC)N=C1C | -63% (active) |
| COc1cc2oc(-c3cccc(NC(=O)c4ccc5c(c4)OCO5)c3)cc(=O)c2c(OC)c1OC | 42.1% (inactive) |
| CN1CCN(CCCOc2ccc3ncnc(Nc4ccc(Oc5cccc(F)c5)c(Cl)c4)c3c2)CC1 | 49.4% (inactive) |
| COc1cc2c(c(OC)c1OC)C(=O)N[C@@H]1[C@@H](O)[C@@H](O)[C@H](O)C[C@@H]21 | 104% (inactive) |
| O=C1/C(=C/c2ccc(C(F)(F)F)cc2)COc2ccc(O)cc21 | 69.3% (inactive) |
| CC[C@H](Nc1nc(N)nc(C)c1C#N)c1nc2cccc(NCCCCCC(=O)NO)c2c(=O)n1-c1ccccc1 | 46.3% (inactive) |
| CS(=O)(=O)Nc1cc(-c2ccc3ncnc(Nc4ccc5c(cnn5Cc5cccnc5)c4)c3c2)cnc1Cl | 46.2% (inactive) |
| CC[C@H](C)[C@H](NC(=O)[C@H](CCCNC(=N)N)NC(=O)[C@H](Cc1c[nH]c2ccccc12)NC(=O)[C@@H](NC(=O)[C@H](CCCCN)NC(=O)[C@H](CCCCN)NC(=O)[C@@H](NC(=O)[C@@H](NC(=O)[C@@H](NC(=O)[C@H](CCCCN)NC(=O)[C@H](Cc1ccccc1)NC(=O)[C@H](CCCCN)NC(=O)[C@H](CCCCN)NC(=O)[C@H](Cc1ccccc1)NC(=O)[C@@H](NC(=O)[C@@H](N)CCCCN)[C@@H](C)CC)[C@@H](C)O)[C@@H](C)CC)[C@@H](C)CC)C(C)C)C(=O)N[C@@H](Cc1ccccc1)C(=O)NCC(=O)N[C@@H](CCCNC(=N)N)C(=O)N[C@@H](Cc1ccccc1)C(N)=O | -56.1% (active) |

| SMILES | growth |
| --- | --- |
| Cc1ccc(N=Nc2c(N)nn(-c3ccccc3)c2N)cc1 | 45.4% (inactive) |
| N#Cc1nc2c(S(=O)(=O)c3ccccc3)c(N)n(Cc3cccnc3)c2nc1C#N | 138% (inactive) |
| Cc1ccc(/C=C2\CN(C(=O)C(Cl)Cl)C/C(=C\c3ccc(C)cc3)C2=O)cc1 | -51.3% (active) |
| COc1ccc(Cc2cnc(NC(=O)c3sc4ccccc4c3Cl)s2)cc1 | 28.7% (inactive) |
| C/C(=N\O)C(=O)NCCCCCC(=O)Nc1ccccc1 | 98.5% (inactive) |
| CC(C)CCC[C@@H](C)C1CCC2C3CCC4=C/C(=N/OCCN(C)C)CC[C@]4(C)C3CC[C@@]21C (stereo not given in full) | 92.6% (inactive) |
| COc1ccc(Cl)cc1Nc1nc(C(F)(F)F)ccc1C(=O)N/N=C/c1ccccc1Cl | 0.596% (active) |
| Clc1nccc2c(-c3csc(-c4c[nH]c5ccccc45)n3)c[nH]c12 | 59.2% (inactive) |
| CCOC(=O)c1ccc2c(c1)c1c(C)c3ccncc3c(C)c1n2C | 4.36% (active) |
| COc1cccc(NC(=O)c2cccc(C3CCc4c(cc(OC)c(OC)c4OC)O3)c2)c1 (stereo not given) | 55.2% (inactive) |
| C=CCN=C(N)SCCCCCCSC(N)=NCC=C | 97.4% (inactive) |
| CCOC(=O)c1c(NC(=O)c2ccc(C(C)(C)C)cc2)sc2cc(O)ccc12 | 99.6% (inactive) |
| O=C(N=Nc1c(O)[nH]c2ccccc12)Nc1ccc(Cl)cc1 | 97.1% (inactive) |
| CC(=O)Nc1c(Cl)cc(Cl)c2c1Cc1cc([N+](=O)[O-])ccc1-2 | 80.3% (inactive) |
| O=C1Nc2ccccc2C2c3cccn3-c3ccccc3N12 (stereo not given) | 90.3% (inactive) |
| O=C(Cn1nnc2ccccc21)Nc1ccc(-c2nc3ccccc3s2)cc1 | 101% (inactive) |
| CCOC(=O)c1c(-c2ccccc2)n2c(=O)cc(C)c3c(O)c(O)cc1c32 | 68.7% (inactive) |
| S=c1[nH]c2cc(Cl)ccc2o1 | 100% (inactive) |
| Cc1cccc(-n2c(C)nc3ccc(N4CCCNC4=O)cc3c2=O)c1 | 98% (inactive) |
| Cc1c(Cl)cccc1C(=O)Nc1nc2c(s1)CN(C(=O)Nc1cccc(C(F)(F)F)c1)CC2 | 26% (inactive) |
